From PubChem BioAssay AID602247 (The Scripps Research Institute Molecular Screening Center, 2012) come the findings set out here.

Screen size: about 360,000 compounds; about 80 (0.02%) were called active. Shown is part of a subset that was picked to be rich in actives. Values without a mark were called inactive.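 Rule for the calls: active = activation above the run cutoff, the mean activation of all test compounds plus 3 SD (cut at about 40% in these data); inactive = the rest.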

A short description of the assay: ATP EC20 calcium response enhancers, parental CHO-K1 – cell-based, Fluo-8 calcium fluorescence, full deck, 1536-well, counter-screen for M1 PAM project, primary screen (AID 602247).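 Note: peak over basal fluorescence ratio in a 140 s read after ATP addition.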 The conditions noted are these: parental CHO-K1, ATP EC20, Fluo-8 calcium fluorescence; at 3 µM; hits give high values; 0% at ATP EC20, 100% at ATP max.
Turning to `O=S(=O)(c1cccc(C(F)(F)F)c1)N1c2ccccc2-n2cccc2C1c1cccnc1` (centres undefined), the activation was 10.8%.
For the molecule `CC(C)NC(=O)c1ccccc1S(=O)c1ccccc1C#N` (centres undefined), the activation was 0.52%.
The same measure for `COc1cccc(CN2CCC(C(=O)NC(c3ccc4c(c3)OCO4)c3ccccn3)CC2)c1` (centres undefined): 12.4%; for `CCC(C(=O)NC1CCCC1)N(C(=O)Cn1nnc(-c2ccc(C)o2)n1)c1ccc(OC)c(OC)c1` (centres undefined): -0.54%; for `COCCCNS(=O)(=O)c1cccc(S(=O)(=O)c2cccc(S(=O)(=O)NCCCOC)c2)c1`: -13.2%.
Regarding `O=C(/C=N/O)Nc1ccccc1`, the activation was 6.67%.
Take `COc1ccc(N2CC(C(=O)NCCS(=O)(=O)N3CCN(c4ccccc4)CC3)CC2=O)cc1` (centres undefined): the activation is -1.18%.
For `COc1ccc(C2/C=C\CN(S(=O)(=O)c3cccs3)CC(=O)N2Cc2ccc(F)cc2)cc1` (centres undefined), the activation is -11.5%.
For `C/C(=N/NC(=O)CSc1ccccn1)c1ccc([N+](=O)[O-])cc1` the value was 22.4%; for `Cc1cccc(N2C(=O)C3C(c4ccccc4)OC4(C(=O)c5ccccc5C4=O)C3C2=O)c1` (centres undefined), 10.9%; for `O=C(CN1C(=O)NC2(CCCC2)C1=O)Nc1cc(C(F)(F)F)ccc1N1CCOCC1`, -14.5%.
As to `Cc1c(C#N)c2ncn(CC#N)c(=O)c2n1-c1ccccc1`, the activation was 10.7%.
`Nc1nc(O)c(CC(=O)O)s1`: the activation is 1.33%.
For `Cc1ccc(C)c(NC(=O)c2cc(-c3cc(C)cc(C)c3O)n[nH]2)c1` the value was -21.6%; for `Cc1cc(C)cc(NC(=O)COC(=O)c2cc(C)oc2C)c1`, 9.08%; for `COc1ccc(NC(=O)c2sc(N3CCOCC3)nc2-c2ccccc2)c(OC)c1`, 44.6% (active).
The same measure for `O=C(CSc1nnc(-c2cccs2)n1Cc1ccco1)c1ccc2c(c1)OCO2`: 22.8%.
For `Cc1nc2ccccn2c(=O)c1NC(=O)c1ccc(Br)o1` the value was 7.36%; for `CCOP(=O)(OCC)C(Cc1ccccc1)N=C(c1ccccc1)c1ccccc1` (centres undefined), 19.7%; for `C#CCCOC(=O)N1C2=NC(C(=O)OC)=C(C(=O)OC)[C@@H]3N(C)c4ccc(OC)cc4[C@]23C[C@H]1C(=O)OC`, -12.8%.
Regarding `Cc1ccc(NC(=S)Nc2ncccc2C)c(C)c1`, the activation is 14.7%.
As to `COc1cc(CNc2ncn[nH]2)ccc1OCc1ccccc1C`, the activation was -0.62%.
As for `CCN1C(=NCC(C)C)N[C@@H](CCc2ccccc2)[C@H](C(=O)NCC(C)C)[C@H]1C`, the activation was 8.06%.
Take `COC(=O)c1ccccc1NC(=O)C1(S(=O)(=O)c2ccc(Cl)cc2)CC1`: the activation was -15%.
For `O=C(Nc1ccc(Br)cc1F)C1CC(=O)N(C2CCCCC2)C1` (centres undefined) the value was 9.78%; for `COc1ccc(S(=O)(=O)N2CCN(C(=O)c3cc(C)oc3C)CC2)cc1`, 20.2%.
Regarding `COc1ccc(-c2ccc(C(=O)NC(C)C)c3occc23)c(C)c1`, the activation is 11%.
Turning to `COc1ccc(NC(=O)CNc2cc(S(=O)(=O)N3CCOCC3)ccc2N2CCOCC2)c(OC)c1`, the activation is 9.94%.
As for `CC(C)NC(=O)NC(=O)CSc1nnc(-c2ccccc2F)n1N`, the activation is 30%.
Consider `COc1ccc(-n2ncc3c2CC(C)(C)CC3NC(=O)CCc2c(C)noc2C)cc1` (centres undefined), for which the activation was -2.15%.
Take `O=C(Nc1ccc(Br)cc1)c1cccc(NC(=O)C2C3CC4OC(=O)C2C4C3)c1` (centres undefined): the activation is 9.66%.
As to `Cc1ccc(NC(=O)C2(N3CCC3=O)CCCCC2)cc1`, the activation is 30.7%.
For `CCCCN(C(=O)c1cccc(N2C(=O)c3ccccc3C2=O)c1)c1c(N)n(CCCC)c(=O)[nH]c1=O` the value was 11.7%.
With `COc1cc(C(=O)OC(C)C(=O)NCC2CCCCC2)cc(NC(=O)c2ccco2)c1OC` (centres undefined), the activation is 7.38%.
`COCCNC(=O)C1CCN(C(=O)C2CC(=O)N(c3ccc(C)cc3)C2)CC1` (centres undefined): the activation is 7.97%.
Turning to `CCn1c(SCC(=O)Nc2ccc(OC)c(OC)c2)nnc1-c1c[nH]c2ccccc12`, the activation was 22.7%.
As to `CCn1nc(C)c(/C=N/NC(=O)Cc2ccc(Cl)cc2)c1C`, the activation is 10.4%.
As to `COCCNC(=O)CSc1nc2c(n1-c1ccccc1)CCCC2`, the activation is 10.3%.
In the case of `CN(C)CCCOc1ccc(-c2ccc3nccn3c2)cn1`, the activation was 15.7%.
Take `Cc1ccc(C)c2[nH]c(=O)c(CN(Cc3cccnc3)C(=S)NCc3ccco3)cc12`: the activation is -16.3%.
As to `CCOc1ccc(C(=O)Nc2ccc(S(=O)(=O)NCC3CCCO3)cc2)cc1OCC` (centres undefined), the activation is -16.7%.
With `CN[C@H](C(=O)NC[C@H]1O[C@@H](n2cnc3c(N)ncnc32)[C@H](O)[C@@H]1O)[C@@H](C)OCc1ccccc1`, the activation was 11.7%.
For `COc1cccc(NC(=O)C(=O)c2cn(CC(=O)N3CCOCC3)c3ccccc23)c1`, the activation was -2.46%.
In the case of `O=S(=O)(NC1CCCCC1N1CCN(c2ccccc2F)CC1)c1ccccc1` (centres undefined), the activation is 19.1%.
As for `Cc1cc(C)c(S(=O)(=O)N(C)CC(=O)NCC2CCCO2)c(C)c1` (centres undefined), the activation is -22.7%.
For `O=C1CC(C(F)(F)C(F)(F)C(F)(F)C(F)(F)F)=Nc2ccccc2N1` the value was 17.5%; for `CCOc1cc(C2C(C(=O)OC(C)C)=C(C)NC3=C2C(=O)CCC3)cc([N+](=O)[O-])c1O` (centres undefined), 14.9%; for `COCCn1c(=O)[nH]c2cc(C(=O)NCc3cccnc3)ccc2c1=O`, 6.89%.
For the molecule `Cc1ccc(N2C(=O)CC(N3CCSCC3)C2=O)c(C)c1` (centres undefined), the activation is 0.16%.
Turning to `CC1(C)CC2CC(C)(CN2c2ncnc3ccc(Br)cc23)C1` (centres undefined), the activation was 17.9%.
For `Nc1nc(SCC(=O)Nc2ccc(Cl)cc2C(F)(F)F)n[nH]1`, the activation was 5.7%.
As to `COc1ccc(NC(=O)NN2CCN(C)CC2)c(OC)c1`, the activation is 15.7%.
In the case of `CCCC(C(=O)NC1CCCC1)N(C(=O)Cn1nnc(-c2ccc(C)o2)n1)c1cccc(O)c1` (centres undefined), the activation is 13.1%.
For the molecule `C[C@@H]1CN([C@@H](C)CO)C(=O)c2cc(NS(C)(=O)=O)ccc2O[C@@H](C)CCCCO[C@H]1CN(C)C(=O)Nc1ccc2c(c1)OCO2`, the activation is 5.94%.
Consider `Cc1cccc([C@H]2[C@@H]3C=CC[C@@H](C)[C@@H]3C(=O)N2Cc2ccccc2)c1`, for which the activation is -0.48%.
For `C/C(N)=C(\C#N)C(=O)NCCc1ccccn1` the value was 21.8%; for `O=C(NC1CC2CCCC(C1)N2C(=O)N1CCCCC1)C1CCCCC1` (centres undefined), 7.85%.
As for `Cc1ccc(-c2nnc(Nc3ccc(C(=O)N(C)C)cc3)c3ccccc23)cc1S(N)(=O)=O`, the activation is -6.44%.
Consider `CCN(CC)Cc1cc(C(C)=O)ccc1O`, for which the activation was -6.07%.
For `O=C(CN1C(=O)c2ccc([N+](=O)[O-])cc2C1=O)Nc1nnc(C2CC2)s1` the value was 1.72%; for `COC(=O)c1cc(S(=O)(=O)NC2CCN(Cc3ccccc3)CC2)cn1C`, 3.07%.
With `CCOc1cc2c(Cl)ncnc2c(OCC)c1OCC`, the activation is -10.2%.
For the molecule `CCOc1ccccc1NC(=O)C1CCN(S(=O)(=O)c2c(C)nn(C)c2C)CC1`, the activation was -1.01%.
For the molecule `CCCNC(=S)N1CCCC(c2nc3ccccc3[nH]2)C1` (centres undefined), the activation was 14.2%.
For the molecule `CCOc1cc(NC(=O)CCl)c(OCC)cc1NC(C)=O`, the activation is 10.9%.
Consider `CCn1c(O)c(N=NC2=NC(=O)CS2)c2cc(C)ccc21`, for which the activation was -3.3%.
As for `CCCCCc1c(Cc2ccccc2)ncn1CCc1ccccc1OC`, the activation is 3%.
`CCOc1cc(/C=N/NC(=O)c2c(C)nc3ccc(Cl)cn23)ccc1O`: the activation is -3.92%.
For `COc1ccccc1NC(=O)C(CC(=O)O)Cc1cc(C)cc(C)c1` (centres undefined) the value was 22.4%; for `COc1ccc(OC)c(S(=O)(=O)N2CCCC(C(=O)NCCc3ccccc3)C2)c1` (centres undefined), -2.03%; for `CCOc1ccc(S(=O)(=O)N(CC(=O)O)c2ccccc2)cc1`, 12.9%.
Take `Cc1ccc(C(C)C)c(OCCSc2nc3ccccc3n2CC(=O)O)c1`: the activation was 1.93%.
As for `Cc1ccc(C2NC(=S)NC3=C2N2CCC3CC2)cc1` (centres undefined), the activation is 12.6%.
The same measure for `O=C(c1ccc(=O)[nH]c1)N(Cc1ccco1)C1(C(=O)NC2CCCCC2)CCCCC1`: 7.15%; for `O[C@H]1CN(Cc2cccs2)[C@@H](c2ccc(Cl)cc2)C[C@@H]1n1cc(C2CC2)nn1`: 1.81%; for `O=C(Nc1ccccc1)c1nnsc1S(=O)(=O)c1ccc(Cl)cc1`: -4.32%.
In the case of `COc1ccc(S(=O)(=O)N2CCOCC2)cc1NC(=O)CSc1ncnc2ccccc12`, the activation was -10.6%.
For `O=C(NC1CCCC1)C(c1ccc(N2CCOCC2)cc1)N(C(=O)c1ccco1)c1ccccc1F` (centres undefined) the value was 4.16%; for `Cc1ccc(SCCN2C(=O)NC(C)(C)C2=O)cc1`, 11.2%; for `CC(NC(=O)c1cc2cc(Cl)ccc2oc1=N)c1ccccc1` (centres undefined), 4.16%.
Turning to `O=C(OC1CCOC1=O)c1ccc(-c2nc3ccccc3s2)s1` (centres undefined), the activation was 10.6%.
Regarding `Cc1ccc(C)c(OCCC(=O)Nc2cccc(S(=O)(=O)N3CCCC3)c2)c1`, the activation is 10.7%.
As to `NC(=O)C1(Nc2ccc(-c3ccccc3)cc2)CCCC1`, the activation was 0.81%.
`CC(C)C[C@@H]1COc2cc(N3CCC[C@@H]3CO)ccc2S(=O)(=O)N1`: the activation is 4.5%.
Consider `CCOc1ccccc1-c1cc(C(=O)N/N=C(\C)c2cccnc2)c2ccccc2n1`, for which the activation was 15.1%.
The same measure for `Cc1ccc(NC(=O)NC(=O)N(C2CCCCC2)S(=O)(=O)c2ccccc2)cc1`: 15.3%.
In the case of `CCOC(=O)c1c(C)n(C)c2ccc(OC)c(NC(=O)CN3CCC4(CC3)OCCO4)c12`, the activation was 7.82%.
As to `Cc1ccc(C(=O)O)cc1N1C(=O)CCCC1=O`, the activation is 17.6%.
`COc1cccc(CNCc2ccc3c(c2)OCO3)c1`: the activation was 18.7%.
